Screens from PubChem BioAssay.
Sampled rows, rich in hits. Any-hit rate of the full collection: about 3.5%.
FBW7 act – human FBW7 E3 ligase activation, primary screen. Q969H0. AID 1259310. AlphaScreen FBW7–phospho-cyclin E peptide binding, activator screen. 650,000 compounds, 0.13% hits. normalized activity (activation), % at 26.1 µM; in the data active means normalized activity above about 1.9%;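 further: purified mutant Fbw7 with reduced substrate affinity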
MITF inh – human MITF inhibition, primary screen | AID 1259374 | inhibition, % at 2.6 µM | 650,000 compounds, 0.91% hits | O75030 | AlphaScreen MITF homodimerization, bead proximity signal; in the data active means inhibition above about 50%
TEAD-YAP block – TEAD-YAP interaction inhibition; HEK-TIYL cells, TEAD-Gal4/YAP UAS-luciferase luminescence; inhibition, % at 9.12 µM; 640,000 compounds, 1.4% hits; in the data active means inhibition above about 32%
GPR151 activ – human GPR151 activation. AID 1508602. activation, % at 11.2 µM. PathHunter beta-arrestin GPR151 cells, luminescence. 650,000 compounds, 1% hits; in the data active means activation above about 4.9%
Target sequence (Q8TDV0 whole entry, looked up): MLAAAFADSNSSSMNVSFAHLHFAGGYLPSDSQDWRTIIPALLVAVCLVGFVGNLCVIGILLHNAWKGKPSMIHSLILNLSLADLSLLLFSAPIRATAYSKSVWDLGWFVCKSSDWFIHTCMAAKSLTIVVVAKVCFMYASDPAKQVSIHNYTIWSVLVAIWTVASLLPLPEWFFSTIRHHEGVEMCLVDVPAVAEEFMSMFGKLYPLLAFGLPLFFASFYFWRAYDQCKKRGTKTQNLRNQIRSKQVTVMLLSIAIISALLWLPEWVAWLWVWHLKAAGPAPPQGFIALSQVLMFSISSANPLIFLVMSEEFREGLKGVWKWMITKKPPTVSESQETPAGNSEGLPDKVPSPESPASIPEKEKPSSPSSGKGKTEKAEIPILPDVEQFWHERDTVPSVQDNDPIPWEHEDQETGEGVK
MITF inh conf – confirmation of human MITF inhibitors; shares compounds with MITF inh; AlphaScreen MITF homodimerization, biotin/His-MITF beads; inhibition, % at 2.6 µM; 4,700 compounds, 16% hits; AID 1259372;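 active means inhibition above a cutoff derived from the DMSO control wells, cut at about 28% in these data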;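 further: inhibitors lower the bead chemiluminescence by keeping MITF from dimerizing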
AS interf DR – AlphaScreen optical interference, dose response counter-screen; AlphaScreen optical interference counterscreen, cell-free; shares compounds with MITF inh; 480 compounds, 6% hits; IC50, µM; AID 1259373; call rule not given here
AS interf ctr – optically interferes with AlphaScreen signal. 4,700 compounds, 7.6% hits. LysRS AlphaScreen counterscreen, signal interference, triplicate. inhibition, % at 2.6 µM. AID 1259376. shares compounds with MITF inh;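 active means inhibition above a cutoff derived from the DMSO control wells, cut at about 30% in these data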
Numbers stand for hits; n = inactive; x = not tested or not shown.

SMILES	FBW7 act	MITF inh	TEAD-YAP block	GPR151 activ	MITF inh conf	AS interf ctr	others
Cc1ccc(OCCCCN2CCNCC2)c([N+](=O)[O-])c1	n	80	n	n	n	n
O=C(NCc1ccc2c(c1)OCO2)c1ccc2c(c1)NC(=O)c1ccccc1N2	n	n	n	n	x	x
CN(C)CCCNCC(=O)c1c(-c2ccccc2)n(C)c2ccccc12	n	51	n	n	n	n
CCC(=O)c1ccccc1OCCCCn1cncn1	n	73.6	n	n	n	n
OCCNc1cc(-c2cccs2)ncn1	n	56	n	n	53	n	AS interf DR=n
C[C@H]1C(=O)N2CCN(C(=O)NCc3ccccc3)C[C@@H]2C(=O)N1C	n	76	n	n	73	n	AS interf DR=n
COc1cc(CN2CCc3c(nc(N4CCCCC4)[nH]c3=O)C2)cc(OC)c1	n	n	n	n	x	x
COc1cc(S(=O)(=O)N2CC(C)OC(C)C2)ccc1Br (centres undefined)	n	n	n	n	x	x
COc1ccc(CNc2nc(Nc3ccc(N4CCOCC4)cc3)nc3nc[nH]c23)cc1	n	n	n	n	x	x
CC(=O)Nc1ccc(CN(CCN(C)C)Cc2ccccc2)cc1	n	59	n	n	n	n
O=c1[nH]cccc1-c1ccc(Nc2nccc(-c3ccc4nc(C5CC5)[nH]c(=O)c4c3)n2)cc1	n	64.4	n	n	62.0	n	AS interf DR=n
CC(C)c1cccc(OCCOCCNC(C)(C)C)c1	n	67	n	n	n	n
COc1cccc(OC)c1C(=O)N1CCN(Cc2ccco2)CC1	n	60.7	n	n	n	n
c1ccc(CCCN2CCN(Cc3ccncc3)CC2)cc1	n	69	n	n	n	n
Cn1c(Nc2ccc(-n3cc(CC(=O)NCc4nc5ccccc5[nH]4)c4ccccc43)nn2)nc2ccccc21	n	n	n	n	x	x
CN1C(=O)C(CC(=O)Nc2ccccc2F)N(NC(=O)c2ccc(Cl)cc2)C1=S (centres undefined)	n	n	n	n	x	x
CCOP(=O)(CN(CCc1ccccc1)C(=S)Nc1cccc(OC)c1)OCC	n	n	n	n	x	x
COc1ccc(-c2nnc(SCC(=O)Nc3ccc(Cl)cc3C)o2)cc1	n	n	n	n	x	x
COc1cccc(Nc2nc3ccc(F)cc3s2)c1	n	n	n	n	x	x
O=C(N=C1N=C2C=CC=CN2Cc2ccccc21)c1ccc(C(=O)c2ccccc2)cc1	n	n	n	n	x	x
CCOc1cc(-c2nnc(SCC(=O)Nc3ccc(C(C)C)cc3)nc2-c2ccc(OC)c(OCC)c2)ccc1OC	n	n	n	n	x	x
COc1ccc(C(F)(F)F)cc1N/C=C(\C#N)C(N)=S	n	n	n	n	x	x
COc1ccc(S(=O)(=O)N2CCN(Cc3ccccc3C(F)(F)F)CC2)cc1	n	n	n	n	x	x
CCC(C)c1ccccc1OCCOCCN1CCCC1 (centres undefined)	n	n	n	n	x	x
CCOc1ccc(CN2CCC(N3CCN(Cc4ccccc4)CC3)CC2)cc1	n	n	n	n	x	x
SMILES	FBW7 act	MITF inh	TEAD-YAP block	GPR151 activ	MITF inh conf	AS interf ctr	others
Cc1noc(C)c1C(=O)NC1=NCCS1	n	56.8	n	n	n	n
Cc1ccc2nc(-c3ccc([N+](=O)[O-])cc3)cn2c1	n	n	n	n	x	x
COCCNCCCCOc1ccc(C)cc1[N+](=O)[O-]	n	n	n	n	x	x
CN(C)CCN(Cc1ccccc1)Cc1ccc([N+](=O)[O-])cc1	n	66	n	n	n	n
COCc1nc(Cn2cnc3cc(C)c(C)cc32)no1	n	n	n	n	x	x
CC(C)/C=N/NC(=O)c1ccc2c(c1)NC(=O)C(C)(C)O2	n	n	n	n	x	x
CCN(CC)c1nc(NCc2cccc(C(F)(F)F)c2)nc(Nc2nc3ccccc3n2C)n1	n	n	n	n	x	x
O=C(Cc1ccsc1)OCC(=O)c1c[nH]c2ccccc12	n	n	n	n	x	x
CCC(C)c1ccccc1OCCOCCN(C)C (centres undefined)	n	86	n	n	n	n
COc1ccc(CN(C)CCc2ccccn2)cc1	n	83.3	n	n	n	n
COC(=O)C1(O)CC(CC(C)C)=NN1C(=O)c1ccccc1 (centres undefined)	n	71	n	n	n	n
Cn1c(-c2ccccc2)cn2c3ccccc3nc12	n	n	n	n	x	x
CC1Cc2ccccc2N1C(=O)CNCCN(C)C (centres undefined)	n	n	n	n	x	x
COC(=O)Cc1[nH]nc2c1C1(C(=O)Nc3ccccc31)C(C#N)=C(N)O2 (centres undefined)	n	66	n	n	n	n
O=C(CN1CCC(Cn2cnc3ccccc32)CC1)Nc1cccc(F)c1	n	54	n	n	n	n
COc1cncc(-c2cnn3c(NCCN(C)C)ccnc23)c1	n	n	n	n	x	x
COC(=O)Cc1c(C)c2ccc(OCC(N)=O)c(C)c2oc1=O	n	73	n	n	n	n
Cc1nc(=O)c(-c2ccccc2)c(C)n1-c1ccc(C(=O)O)cc1	n	n	n	n	x	x
CCOC(=O)C(C)(C)C(=O)C(C)(C)C(=O)c1ccccc1	n	n	n	n	x	x
CCOC(=O)c1c(NC(N)=S)sc2c1CCCC2	n	n	n	n	x	x
CC(=O)Nc1nc2ccc(S(=O)(=O)N3CCCCC3)cc2s1	n	n	n	n	x	x
COc1cc(CNc2n[nH]c3nc(C)cc(C(F)(F)F)c23)cc(OC)c1	n	n	n	n	x	x
Cc1cc(=O)n(C)c(=O)n1CCCCNCCO	n	72	n	n	n	n
CCc1nnc2sc(-c3ccc(NC(=O)COc4ccc(OC)cc4)cc3)nn12	n	n	n	n	x	x
c1ccc(OCCN2CCOCC2)cc1	n	54	n	n	n	n
CCOc1ccc(CN(C)CCN(C)C)cc1	n	85	n	n	n	n
O=[N+]([O-])c1ccc(CN2CCN(CC3CC4C=CC3C4)CC2)cc1 (centres undefined)	n	63.0	n	n	n	n
Cc1cc(OCCCN2CCCCCC2)ccc1[N+](=O)[O-]	n	n	n	n	x	x
